{"source": "PubChem BioAssay (NCATS)", "key": {"[1]": {"test_system": "Zika virus NS2B-NS3 protease (unlinked complex)", "test": "Primary screen GU Rhodamine qHTS for Zika virus inhibitors: Unlinked NS2B-NS3 protease assay (AID 1347159); note: nearly all actives have a fitted effect of over 60% in size", "procedure,_shortened": "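Percent inhibition derives from the 15-min fluorescence change (ex 480, em 540 nm), normalized to no-enzyme and no-inhibitor wells. Reactions contained 25 nM NS2B-NS3 complex and 1.5 microM substrate in 10 mM Tris-HCl pH 8.0.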"}, "[2]": {"test_system": "Zika virus NS2B-NS3 protease (linked construct)", "test": "Primary screen NINDS Rhodamine qHTS for Zika virus inhibitors (AID 1347160); note: nearly all actives have a fitted effect of over 55% in size", "procedure,_shortened": "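In 10 mM Tris-HCl pH 8.0 containing 0.01% Tween 20, linked NS2B-NS3 protease (25 nM final) is exposed to test compounds for 15 min. Cleavage of 1.5 microM Rhodamine110 substrate is tracked by fluorescence over 15 min.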"}}, "note": "Results filed as inconclusive are left out. Where a call stands in place of a potency, no number is given. A number with no mark means an inactive call. Active and inactive are the calls of the source. Calls come from the whole dose curve; as a rule, active = well fitted inhibition curve with a large enough effect; inconclusive = small, poorly fitted or top-dose-only effect; inactive = no such curve, though single readings can be large or run the other way.", "data": [{"smiles": "COc1c2c(c(C)c3c1C(=O)OC3)OC1(C)CC(O)C3(O)C(C)(C)OC(=O)CCC3(C)C1C2", "note": "(stereo not drawn)", "values": [{"measurement": "Potency", "setting": "[1]", "result": "inactive"}, {"measurement": "Potency", "setting": "[2]", "result": "inactive"}]}, {"smiles": "CC1(C)CC2C3=CCC4C5(C)CCC(OC6OC(C(=O)O)C(O)C(O)C6OC6OC(CO)C(O)C(O)C6OC6OC(CO)C(O)C(O)C6O)C(C)(CO)C5CCC4(C)C3(C)CCC2(C)C(OC2OCC(O)C(OC3OC(CO)C(O)C(O)C3O)C2O)C1O", "note": "(stereo not drawn)", "values": [{"measurement": "activity change, negative = inhibition", "setting": "[1]", "result": "8.97% [at 19.1 µM]"}, {"measurement": "activity change, negative = inhibition", "setting": "[2]", "result": "-17% [at 10.7 µM]"}]}, {"smiles": "CC(/C=C/C1(O)C(C)CC(O)CC1(C)C)OC1OC(CO)C(O)C(O)C1O", "note": "(stereo not drawn)", "values": [{"measurement": "Potency", "setting": "[1]", "result": "inactive"}, {"measurement": "Potency", "setting": "[2]", "result": "inactive"}]}, {"smiles": "C[C@@H]1C(=O)O[C@H]2CC34[C@H]5C[C@@H](C(C)(C)C)C36[C@@H](OC(=O)[C@@H]6O)OC4(C(=O)O5)[C@]21O", "note": "(stereo partly drawn)", "values": [{"measurement": "Potency", "setting": "[1]", "result": "inactive"}, {"measurement": "Potency", "setting": "[2]", "result": "inactive"}]}, {"smiles": "O=C(NC[C@H](O)CN1CCc2ccccc2C1)c1cc(NC2COC2)ncn1", "values": [{"measurement": "Potency", "setting": "[1]", "result": "inactive"}, {"measurement": "Potency", "setting": "[2]", "result": "inactive"}]}, {"smiles": "COc1ccc2c3c1O[C@H]1C[C@@H](O)C=C[C@@]31CCN(C)C2", "values": [{"measurement": "Potency", "setting": "[1]", "result": "inactive"}, {"measurement": "Potency", "setting": "[2]", "result": "inactive"}]}, {"smiles": "Clc1ccc2c(c1)C1=NCCN1c1c(-c3noc(C4CC4)n3)ncn1-2", "values": [{"measurement": "Potency", "setting": "[1]", "result": "inactive"}, {"measurement": "Potency", "setting": "[2]", "result": "inactive"}]}, {"smiles": "COc1cc2c(cc1OC)CN(C(=O)[C@@H](NCc1ccncc1)C(C)(C)C)CC2", "values": [{"measurement": "Potency", "setting": "[1]", "result": "inactive"}, {"measurement": "Potency", "setting": "[2]", "result": "inactive"}]}, {"smiles": "COC1(CC(C)C)NC(=O)C(O)(Cc2ccccc2)NC1=O", "note": "(stereo not drawn)", "values": [{"measurement": "Potency", "setting": "[1]", "result": "inactive"}, {"measurement": "Potency", "setting": "[2]", "result": "inactive"}]}, {"smiles": "CON(C)C(=O)N1N=C(c2cc(F)ccc2F)S[C@@]1(CCCN)c1ccccc1", "values": [{"measurement": "Potency", "setting": "[1]", "result": "inactive"}, {"measurement": "Potency", "setting": "[2]", "result": "inactive"}]}, {"smiles": "O=C(/C=C/c1ccc(O)cc1)OCC1=CC2OC(=O)C3=CO[C@@H](O[C@@H]4O[C@H](CO)[C@@H](O)[C@H](O)[C@H]4O)[C@H]1[C@@H]32", "note": "(stereo partly drawn)", "values": [{"measurement": "Potency", "setting": "[1]", "result": "inactive"}, {"measurement": "Potency", "setting": "[2]", "result": "inactive"}]}, {"smiles": "C/C(=C\\CCC(C)(O)c1ccc(C)cc1)C(=O)O", "note": "(stereo not drawn)", "values": [{"measurement": "Potency", "setting": "[1]", "result": "inactive"}, {"measurement": "Potency", "setting": "[2]", "result": "inactive"}]}, {"smiles": "CC(C)C(=O)O[C@@H]1[C@@H](O)[C@@H](O[C@H]2O[C@H](CO)[C@@H](O)[C@H](O)[C@H]2O)O[C@H](CO)[C@H]1O", "values": [{"measurement": "Potency", "setting": "[1]", "result": "inactive"}, {"measurement": "Potency", "setting": "[2]", "result": "inactive"}]}, {"smiles": "C=C1C2=CC(O)C(C)C1(C)CC/C(C)=C/CCC1(C)OC1C2=O", "note": "(stereo not drawn)", "values": [{"measurement": "Potency", "setting": "[1]", "result": "inactive"}, {"measurement": "Potency", "setting": "[2]", "result": "inactive"}]}, {"smiles": "O=C(O)[C@H]1CCCC[C@H]1C(=O)N1CCc2ccccc2[C@H]1CN1C(=O)c2ccccc2C1=O", "values": [{"measurement": "Potency", "setting": "[1]", "result": "inactive"}, {"measurement": "Potency", "setting": "[2]", "result": "inactive"}]}, {"smiles": "CCc1nc(C(N)=O)c(Nc2ccc(N3CCC(N4CCN(C)CC4)CC3)c(OC)c2)nc1NC1CCOCC1", "values": [{"measurement": "Potency", "setting": "[1]", "result": "inactive"}, {"measurement": "Potency", "setting": "[2]", "result": "inactive"}]}, {"smiles": "CC(=O)OC[C@]12[C@H](OC(C)=O)C(=O)[C@@H]3[C@@H](OC(C)=O)[C@@]14O[C@@]3(C)COC(=O)c1cccnc1[C@@H](C)[C@H](C)C(=O)O[C@@H]([C@H](OC(C)=O)[C@@H]2OC(C)=O)[C@]4(C)O", "values": [{"measurement": "Potency", "setting": "[1]", "result": "inactive"}, {"measurement": "Potency", "setting": "[2]", "result": "inactive"}]}, {"smiles": "C/C1=C\\C[C@H](O[C@@H]2O[C@H](CO)[C@@H](O)[C@H](O)[C@H]2O)/C(C)=C/[C@H]2OC(=O)[C@H](C)[C@@H]2CC1", "values": [{"measurement": "Potency", "setting": "[1]", "result": "inactive"}, {"measurement": "Potency", "setting": "[2]", "result": "inactive"}]}, {"smiles": "CC(C)=CCCC1(C)Oc2cc3c(c4c2C2C(O4)C(C)(O)CCC21)CN(C(CCC(=O)O)C(=O)O)C3=O", "note": "(stereo not drawn)", "values": [{"measurement": "Potency", "setting": "[1]", "result": "inactive"}, {"measurement": "Potency", "setting": "[2]", "result": "inactive"}]}, {"smiles": "COc1cc2c(cc1O)C1(OC)Cc3ccc4c(c3C1N(C)CC2)OCO4", "note": "(stereo not drawn)", "values": [{"measurement": "Potency", "setting": "[1]", "result": "inactive"}, {"measurement": "Potency", "setting": "[2]", "result": "inactive"}]}, {"smiles": "C[C@@H]1CC[C@H]2C(C)(C)[C@H](O)[C@H](O)C[C@]2(C)[C@@]12Cc1c(O)cc3c(c1O2)CNC3=O", "values": [{"measurement": "Potency", "setting": "[1]", "result": "inactive"}, {"measurement": "Potency", "setting": "[2]", "result": "inactive"}]}, {"smiles": "C=C1C[C@]23C[C@H]1CC[C@H]2[C@@]12C=C[C@H](O)[C@@](C)(C(=O)O1)[C@H]2[C@@H]3C(=O)O", "values": [{"measurement": "Potency", "setting": "[1]", "result": "inactive"}, {"measurement": "Potency", "setting": "[2]", "result": "inactive"}]}, {"smiles": "COc1cc(N2CCC(O)CC2)ccc1Nc1cc(Nc2ccccc2S(=O)(=O)C(C)C)c2cc[nH]c2n1", "values": [{"measurement": "Potency", "setting": "[1]", "result": "inactive"}, {"measurement": "Potency", "setting": "[2]", "result": "inactive"}]}, {"smiles": "O=C(COc1ccc(Cl)cc1)NC1CCC(NC(=O)COc2ccc(Cl)cc2)CC1", "note": "(stereo not drawn)", "values": [{"measurement": "Potency", "setting": "[1]", "result": "inactive"}, {"measurement": "Potency", "setting": "[2]", "result": "inactive"}]}, {"smiles": "COC12CC3C(C(C)C1=CC(=O)O2)C(O)C(OC(C)=O)C1C(C)(C)C(OC(C)=O)CCC31C", "note": "(stereo not drawn)", "values": [{"measurement": "Potency", "setting": "[1]", "result": "inactive"}, {"measurement": "Potency", "setting": "[2]", "result": "inactive"}]}, {"smiles": "CCOC(=O)c1c(C)nn(-c2cccc([N+](=O)[O-])c2)c1C", "values": [{"measurement": "Potency", "setting": "[1]", "result": "inactive"}, {"measurement": "Potency", "setting": "[2]", "result": "inactive"}]}, {"smiles": "COC(=O)[C@]12C(=O)C(C)=C(O)[C@@]1(C)C(C)=CC1[C@@]34CC[C@@H](OC(C)=O)C(C)(C)C3[C@H](C[C@]12C)OC4=O", "note": "(stereo partly drawn)", "values": [{"measurement": "Potency", "setting": "[1]", "result": "inactive"}, {"measurement": "Potency", "setting": "[2]", "result": "inactive"}]}, {"smiles": "COc1cc(/C=C/c2cc(O)cc(O[C@@H]3O[C@H](CO)[C@@H](O)[C@H](O)[C@H]3O)c2)ccc1O", "values": [{"measurement": "Potency", "setting": "[1]", "result": "inactive"}, {"measurement": "Potency", "setting": "[2]", "result": "inactive"}]}, {"smiles": "c1nc(NC2CCCCCC2)c2cc(CNC[C@H]3CCCO3)sc2n1", "values": [{"measurement": "Potency", "setting": "[1]", "result": "inactive"}, {"measurement": "Potency", "setting": "[2]", "result": "inactive"}]}]}
